Compound activity: PubChem BioAssay, National Center for Advancing Translational Sciences (NCATS)
HCMV inh: inhibitors of human cytomegalovirus; HFF cells, HCMV-luciferase reporter, 72 h; active compounds read low; activity change, negative = inhibition, % at 57.5 µM; 410,000 tested, 4.5% active; in the data active = activity change below about -60%; inconclusive = no clear call, values can overlap the other calls; inactive = above about -39%
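Compounds were evaluated in HFFs infected with an HCMV luciferase reporter virus (MOI 1 PFU/cell). Luciferase in lysates collected 72 h post infection served as the replication measure.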
VACV Venus inh: inhibitors of vaccinia virus (Venus reporter). Vaccinia virus Venus reporter expression, fluorescence. Potency, µM (top dose mostly 36.5 µM), actives largely listed as inhibitors. 330,000 tested, 0.46% active; calls by dose curve; tested in A549 cells; note: nearly all actives have a fitted effect of over 30% in size
MARV entry inh: blocks Marburg virus binding to or entry into cells. Potency, µM (titrated, usually from 37.8 µM), hits mostly inhibitors. 300,000 tested, 1.8% active. Marburg virus pseudotyped entry inhibition, cell reporter; calls by dose curve; tested in HEK293 cells
Lassa entry inh: Lassa virus entry inhibition; Potency, µM (titrated, usually from 37.9 µM), actives largely listed as inhibitors; 300,000 tested, 1.2% active; Lassa virus pseudotype entry inhibition, cell reporter; calls by dose curve; tested in HEK293 cells; note: nearly all actives have a fitted effect of over 50% in size
HCV inhibitor: HCV inhibition; Huh7.5.1 HCVcc-Cre infection, luciferase reporter, 44 h; Potency, µM (series often up to 41.8 µM), hits mostly inhibitors; 340,000 tested, 3.4% active; AID 651820; active = well fitted inhibition curve with a large enough effect; inconclusive = small, poorly fitted or top-dose-only effect, or another doubt; inactive = no such curve, though single readings can be large or run the other way
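Compounds are dispensed onto cells plated 4 h earlier at 1,000 per well, with HCVcc-Cre virus (about 0.5 moi) added next. Following 44 h of culture, luminescent signal is measured for 15 sec after 15 min with substrate at room temperature.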
VACV mCherry inh: inhibitors of vaccinia virus infection (mCherry reporter signal). Vaccinia virus mCherry reporter infection, fluorescence. Potency, µM (doses to about 36.5 µM), usual class: inhibitors. 310,000 tested, 0.63% active. AID 720579; calls by dose curve; tested in A549 cells; note: nearly all actives have a fitted effect of over 35% in size
Hits are given with their value; 0 = inactive; ? = inconclusive; - = no result given; [ ] = remark or other dose. Rows were chosen to be rich in hits. Some 7.8% of all compounds tested hit in one or more screens of this group.

SMILES	HCMV inh	VACV Venus inh	MARV entry inh	Lassa entry inh	HCV inhibitor	VACV mCherry inh
Cc1c(NC(=S)N/N=C/c2ccc(Br)cc2)c(=O)n(-c2ccccc2)n1C	0	0	0	0	0	0
O=C(Nc1nc2ccc3ccccc3c2s1)c1ccc(N2CCCCC2)c([N+](=O)[O-])c1	?	0	0	0	0	0
CC(C)(C)OC(=O)[C@H](CCCCN)NC(=O)c1nc[nH]c1C(=O)N[C@@H](CCCCN)C(=O)OC(C)(C)C	0	0	-	-	0	0
Cc1ccc(N2CCN(Cc3nnc(-c4ccccc4F)o3)CC2)c(C)c1	0	0	0	?	-	0
c1ccc(COc2ccc(OCCCCN3CCCCC3)cc2)cc1	0	0	?	0	25µM	0
COCCN1C(=O)CC[C@@]23C1=NC(C(=O)OC)=C(C(=O)OC)[C@@H]2N(CC=C(C)C)c1ccccc13	-	-	0	-	-	-
CC1CCC(NC(=O)c2ccc3c(c2)S(=O)(=O)c2ccccc2C3=O)CC1 (centres undefined)	-67	0	-	-	0	?
COc1cc(NC(=O)c2cccc3c2C(=O)N(C2CCCCC2)C3)cc(OC)c1OC	-91	0[7.34 µM]	?	?	6.3µM	0[7.34 µM]
CC(=O)N1CCN(c2ccnc3cc(Cl)ccc23)CC1	?	0	0	0	0	0
C#CCn1c(=NC(=O)c2cccs2)sc2cccc(OC)c21	-97.7	0	-	-	?	0
CC(C)C[C@@H](CN1CCCC1CN1C(=S)NC[C@@H]1Cc1ccc(O)cc1)N1C[C@H](Cc2ccc(O)cc2)N(CC2CCCCC2)C1=S (some centres undefined)	-98.1	10µM	-	-	?	?
CCCOC(=O)c1cccc(NC(=O)CSc2nnc3cc(C)c4ccccc4n23)c1	0	0	0	0	-	0
CCc1ccc(C(O)c2ncc(-c3cccc(OC)c3)[nH]2)cc1 (centres undefined)	-	0	-	-	-	0
O=C(N[C@H]1C/C=C\C[C@@H](CC(=O)N(CCO)Cc2ccccc2)C(=O)NC[C@H](c2ccccc2)OC1=O)OCC1c2ccccc2-c2ccccc21	?	?	-	-	?	10µM
CCC(=O)C1=C(c2ccc(Cl)cc2)N(C(=O)CC)n2c(C)nnc2S1	-99	0[7.34 µM]	-	0	-	0[7.34 µM]
CCNC(=O)COC(=O)C1C(C(=O)OCC)=C(C)NC(C)=C1C(=O)OCC	0	-	0	0	0	-
Cc1ccc(C[C@H]2CC(=O)N(c3ccc4c(c3)OCCO4)C2=O)cc1	-	-	0	-	-	-
COCCCNC(=O)CSc1nc2cc3c(cc2c(=O)n1CCCC(=O)NCc1ccc2c(c1)OCO2)OCO3	0	0	-	0	-	0
CC(=O)C1CCC2C3CC=C4CC(SC(=N)N)CCC4(C)C3CCC12C (centres undefined)	0	15.8µM	11.2µM	?	?	?
Cc1ccccc1C(=O)N1CCc2c(cnc(C)c2CNC(=O)c2ccc3c(c2)OCO3)C1	-	0	-	-	-	0
O=C(c1ccc(N2CCCCC2)c([N+](=O)[O-])c1)N1CCN(S(=O)(=O)c2ccccc2)CC1	0	0	0	?	?	0
CC(Sc1ncnc2sccc12)C(=O)Nc1ccc(S(N)(=O)=O)cc1 (centres undefined)	0	?	?	0	0	11µM
Cc1cc2c(cc1C)N(C(=O)CSC1=NCCS1)C(C)(C)c1ssc(=S)c1-2	-72.0	0	0	0	?	0
Cc1cc(C)cc(C(=O)NC(CC(N)=O)c2ccc(N3CCN(c4ccccc4)CC3)c([N+](=O)[O-])c2)c1 (centres undefined)	0	0	-	-	0	0
Cc1ccc(-c2onc(C)c2C)cc1S(=O)(=O)N1CCCCC1	?	?	-	0	-	0
SMILES	HCMV inh	VACV Venus inh	MARV entry inh	Lassa entry inh	HCV inhibitor	VACV mCherry inh
Cc1ccc(NC(=O)C2CCCN(C(=O)c3cnn(-c4ccc(F)cc4)c3-n3cccc3)C2)c(Cl)c1 (centres undefined)	0	0	-	0	-	0
CN([C@H]1CCS(=O)(=O)C1)S(=O)(=O)c1cccc2nsnc12	-	-	0	-	-	-
Cc1cc(C)c(C#N)c(Nc2ccc3c(c2)OCCO3)n1	0	0	-	-	0	0
O=C1OCCC1Sc1nnc(-c2ccc(Cl)cc2Cl)o1 (centres undefined)	0	0	5µM	?	0	0
CC(C)C[C@H](NC(=O)c1nc[nH]c1C(=O)N[C@@H](CC(C)C)C(=O)OC(C)(C)C)C(=O)OCc1ccccc1	-101	0	-	-	0[8.37 µM]	0
CCS(=O)(=O)n1nc(-c2ccco2)nc1NCc1ccc(C(C)C)cc1	0	0	0	0	-	0
CC(C)NC(=O)NC(=O)COC(=O)c1ccccc1Oc1ccccc1	0	0	11µM	?	0	0
